Measured values: PubChem BioAssay AID1159580 (chemical genetic matrix, 2015)
Where “and” joins values, the source holds several entries; their conditions need not be identical. Equal values may be shown once. The whole screen tested about 5,500 compounds, of which about 2,000 (36%) were called active. Not shown: some 18% with an inconclusive outcome. Rule as the data show it: active = normalized growth mostly below about 0.91 (no sharp cut-off); inconclusive = no clear call, values can overlap the other calls; inactive = mostly above about 0.92. Some of the results follow.

Test: chemical genetic growth profiling, strain panel (AID 1159580);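 also: tested at 20 µM; growth read once vehicle control cultures reached saturation at 30 °C; 1 = growth at the plate median or of vehicle wells; lower values mean less growth of the strain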
Settings: S. cerevisiae deletion strains, growth OD

Measured: normalized growth

COc1ccc2c(c1OC)C(=O)O[C@@H]2[C@H]1c2cc3c(cc2CCN1C)OCO3
inactive: locus YAL013W, strain DEP1, active compounds read low 1.03 | locus YAL021C, strain ccr4, active compounds read low 1.01 | locus YAL026C, strain drs2, active compounds read low 0.993 | locus YAL030W, strain snc1, active compounds read low 0.991 | locus YBL061C, strain skt5, active compounds read low 0.992 | locus YBR009C, strain hhf1, active compounds read low 0.984 | locus YBR021W, strain FUR4, active compounds read low 1.04 | locus YBR023C, strain chs3, active compounds read low 0.987 | locus YBR171W, strain sec66, active compounds read low 1 | locus YBR229C, strain ROT2, active compounds read low 1.01 | locus YBR231C, strain swc5, active compounds read low 0.989 | locus YBR279W, strain paf1, active compounds read low 0.992 | locus YCL011C, strain gbp2, active compounds read low 0.996 | locus YCL016C, strain dcc1, active compounds read low 0.974 | locus YCL029C, strain bik1, active compounds read low 1.02 | locus YCL061C, strain MRC1, active compounds read low 0.995 | locus YCL069W, strain vba3, active compounds read low 1 | locus YCR088W, strain abp1, active compounds read low 0.997 | locus YDL005C, strain med2, active compounds read low 0.997 | locus YDL035C, strain GPR1, active compounds read low 1.03 | locus YDL040C, strain nat1, active compounds read low 0.991 | locus YDL074C, strain BRE1, active compounds read low 1.03 | locus YDL101C, strain DUN1, active compounds read low 1.01 | locus YDL134C, strain PPH21, active compounds read low 1.01 | locus YDL185W, strain tfp1, active compounds read low 1.03 | locus YDL192W, strain arf1, active compounds read low 1.02 | locus YDR001C, strain nth1, active compounds read low 1 | locus YDR069C, strain doa4, active compounds read low 0.981 | locus YDR101C, strain arx1, active compounds read low 1.01 | locus YDR137W, strain rgp1, active compounds read low 0.969 | locus YDR150W, strain NUM1, active compounds read low 1.02 | locus YDR159W, strain sac3, active compounds read low 0.991 | locus YDR162C, strain NBP2, active compounds read low 1.02 | locus YDR195W, strain ref2 0.985 | locus YDR297W, strain sur2, active compounds read low 0.985 | locus YDR318W, strain mcm21, active compounds read low 1.03 | locus YDR334W, strain swr1, active compounds read low 0.998 | locus YDR335W, strain msn5, active compounds read low 0.989 | locus YDR388W, active compounds read low 1.02 | locus YDR392W, strain spt3, active compounds read low 0.929 | locus YDR502C, strain sam2, active compounds read low 1.01 | locus YEL003W, strain gim4, active compounds read low 1.01 | locus YEL037C, strain rad23, active compounds read low 1 | locus YEL061C, strain CIN8 (second series), active compounds read low 1.01 | locus YEL061C, strain CIN8, active compounds read low 1.01 | locus YER015W, strain faa2, active compounds read low 0.974 | locus YER016W, strain bim1, active compounds read low 0.991 | locus YER110C, active compounds read low 1.03 | locus YER111C, strain swi4, active compounds read low 1.01 | locus YER155C, strain BEM2 (second series), active compounds read low 0.995 | locus YER155C, strain BEM2, active compounds read low 1.02 | locus YER167W, strain BCK2, active compounds read low 1.04 | locus YFR010W, strain ubp6, active compounds read low 1.01 | locus YGL078C, strain dbp3, active compounds read low 1.03 | locus YGL086W, strain mad1, active compounds read low 1.03 | locus YGL167C, strain pmr1, active compounds read low 0.984 | locus YGL173C, strain kem1, active compounds read low 0.993 | locus YGL227W, strain vid30, active compounds read low 0.994 | locus YGL240W, strain doc1, active compounds read low 0.958 | locus YGL248W, strain PDE1, active compounds read low 1.02 | locus YGL253W, strain hxk2, active compounds read low 0.999 | locus YGR078C, strain PAC10, active compounds read low 1.01 | locus YGR135W, strain pre9, active compounds read low 1.01 | locus YGR229C, strain SMI1, active compounds read low 1.03 | locus YGR252W, strain gcn5, active compounds read low 1.06 | locus YHR013C, strain ard1, active compounds read low 0.965 | locus YHR027C, strain rpn1, active compounds read low 1.01 | locus YHR030C, strain SLT2, active compounds read low 1.02 | locus YHR079C, strain IRE1 (second series), active compounds read low 1.02 | locus YHR079C, strain IRE1, active compounds read low 0.995 | locus YHR094C, strain hxt1, active compounds read low 1.02 | locus YHR129C, strain ARP1, active compounds read low 1.02 | locus YHR142W, strain chs7, active compounds read low 1.01 | locus YHR200W, strain rpn10, active compounds read low 1.01 | locus YIL066C, strain RNR3, active compounds read low 1.02 | locus YIL073C, strain SPO22, active compounds read low 1.11 | locus YIL125W, strain kgd1, active compounds read low 1.02 | locus YIR030C, strain dcg1, active compounds read low 1.01 | locus YJL092W, strain hpr5, active compounds read low 0.999 | locus YJL095W, strain BCK1 (second series), active compounds read low 0.996 | locus YJL095W, strain BCK1, active compounds read low 1.01 and 1 | locus YJL115W, strain asf1, active compounds read low 0.997 | locus YJL129C, strain trk1, active compounds read low 1.02 | locus YJL134W, strain LCB3, active compounds read low 1.01 | locus YJL154C, strain vps35, active compounds read low 0.999 | locus YJL164C, strain tpk1, active compounds read low 0.984 | locus YJL166W, strain qcr8, active compounds read low 0.975 | locus YJL168C, strain set2, active compounds read low 1.01 | locus YJL187C, strain SWE1 (second series), active compounds read low 1.02 | locus YJL187C, strain SWE1, active compounds read low 0.988 | locus YJR043C, strain POL32, active compounds read low 1.06 | locus YJR066W, strain TOR1, active compounds read low 0.975
